{"source": "PubChem BioAssay", "key": {"[1]": {"tested_on": "Wnt5a (protein binding on small-molecule microarray)", "assay": "Wnt5a binders on small-molecule microarray, primary screen, biophysical, 635/667 nm fluorescence (AID 1142);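 further: fluorescence read at 667 nm with signal to noise per printed feature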", "details": "635 nm fluorescence, higher = more signal"}, "[2]": {"assay": "cell viability in Huh7 cells, primary screen, cytotoxicity control for HCV replication inhibitor project, CellTiter-Glo luminescence, basal, 48 h (AID 1143);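 further: Huh7 hepatoma cells carrying a hepatitis C replication reporter with no stimulus; test concentration not given here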", "details": "Huh7 HCV replicon, higher = more signal, called active from +8 up or from −8 down"}, "[3]": {"assay": "P. aeruginosa biofilm formation inhibitors, primary screen, PAO1 strain, BacTiter-Glo luminescence, LB-PBS (AID 1144)", "details": "12 h, higher = more signal"}, "[4]": {"assay": "CREB reporter modulators without forskolin, primary screen, cell-based, PC12, CRE-LacZ reporter, unstimulated (AID 1145)", "details": "no forskolin, luminescence, 4.5 h, higher = more signal, called active from +8 up or from −8 down"}, "[5]": {"assay": "CREB reporter modulators under forskolin, primary screen, cell-based, PC12, CRE-LacZ reporter, forskolin-stimulated (AID 1146);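 further: beta-galactosidase reporter signal reflecting CREB driven transcription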", "details": "luminescence, 4.5 h, higher = more signal, called active from +8 up or from −8 down"}, "[6]": {"molecular_target": "Streptavidin (Streptomyces avidinii) (UniProt P22629)", "sequence (P22629 whole entry, looked up)": "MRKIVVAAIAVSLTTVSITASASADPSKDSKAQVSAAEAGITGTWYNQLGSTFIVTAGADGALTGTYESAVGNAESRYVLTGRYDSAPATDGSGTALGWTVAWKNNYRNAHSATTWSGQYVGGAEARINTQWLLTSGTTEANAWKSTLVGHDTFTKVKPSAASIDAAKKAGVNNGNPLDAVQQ", "assay": "streptavidin binders on small-molecule microarray, primary screen, artefact control for SMM compound annotation, biophysical, 635/667 nm fluorescence (AID 1147);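 further: signal reflects streptavidin binding to arrayed compounds as a control protein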", "details": "streptavidin binding, higher = more signal"}, "[7]": {"assay": "small-molecule binders of probe aInhba, primary screen, biochemical, small-molecule microarray, 635/667 nm fluorescence (AID 1148);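 further: score merges 667nm spot fluorescence with signal-to-noise for antibody binding to printed compounds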", "details": "higher = more signal"}, "[8]": {"molecular_target": "Torsin-1A (Homo sapiens) (UniProt O14656)", "sequence (O14656 whole entry, looked up)": "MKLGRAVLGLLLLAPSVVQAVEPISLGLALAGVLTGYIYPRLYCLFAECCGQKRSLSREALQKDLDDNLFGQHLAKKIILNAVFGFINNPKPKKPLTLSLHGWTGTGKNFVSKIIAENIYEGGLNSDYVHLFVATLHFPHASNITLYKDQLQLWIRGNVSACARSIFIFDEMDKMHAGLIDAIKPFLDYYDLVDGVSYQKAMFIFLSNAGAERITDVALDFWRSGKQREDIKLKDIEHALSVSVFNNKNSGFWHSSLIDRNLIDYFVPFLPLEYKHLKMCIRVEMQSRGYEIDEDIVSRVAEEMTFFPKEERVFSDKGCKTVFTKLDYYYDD", "assay": "torsin A binders from cell lysate, primary screen, small-molecule microarray, wild-type, 635/667 nm (AID 1149)", "details": "COS7 hTOR1A-WT lysate, 635 nm fluorescence, higher = more signal"}, "[9]": {"molecular_target": "Torsin-1A (Homo sapiens) (UniProt O14656)", "assay": "small-molecule binders of mutant TOR1A in lysate, primary screen, cell lysate, small-molecule microarray, COS7 lysate, 635/667 nm fluorescence (AID 1150);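 further: score pools 667 nm emission and signal to noise measuring lysate protein binding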", "details": "COS7 hTOR1A mutant lysate, 635 nm fluorescence, higher = more signal"}, "[10]": {"tested_on": "Sonic hedgehog protein (Shh)", "assay": "small-molecule binders of Shh protein, primary screen, biochemical, small-molecule microarray, 635/667 nm fluorescence (AID 1151);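 further: Shh protein binding to compounds spotted on small-molecule microarray slides; score combines spot fluorescence intensity with signal-to-noise across triplicate slides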", "details": "small-molecule microarray binding, 635 nm fluorescence; higher = more signal"}, "[11]": {"assay": "E. coli DRC41 culture turbidity changes, primary screen, E. coli filamentation inducer project, strain DRC41, OD650, 48 h (AID 1152);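 further: E. coli MC1000 strain DRC41 lacking acrAB efflux pump and sulA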", "details": "E. coli DRC41 (acrAB sulA), higher = more signal, called active from +8 up or from −8 down"}, "[12]": {"assay": "small-molecule binders of probe aLefty1, primary screen, biochemical, small-molecule microarray, 635/667 nm fluorescence (AID 1153);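 further: score merges spot fluorescence with signal-to-noise ratio from the scanned slide images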", "details": "higher = more signal"}, "[13]": {"assay": "PSAC antagonists in infected red cells, primary screen, cell-based, P. falciparum Indochina, OD700, 1 h (AID 1154)", "details": "P. falciparum Indochina infected RBC osmotic lysis, higher = more signal, called active from +8 up or from −8 down"}, "[14]": {"assay": "PSAC antagonists in infected red cells, primary screen, cell-based, P. falciparum Indochina, OD700, 2 h (AID 1155);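 further: lysis reports solute entry through the parasite surface anion channel PSAC; channel blockers reduce lysis of infected cells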", "details": "P. falciparum Indochina infected erythrocytes, osmotic lysis OD700; higher = more signal, called active from +8 up or from −8 down"}, "[15]": {"assay": "osmotic lysis modulators in infected erythrocytes, primary screen, PSAC antagonist project, cell-based, P. falciparum Indochina, OD700, 3 h (AID 1156)", "details": "higher = more signal, called active from +8 up or from −8 down"}, "[16]": {"assay": "PSAC antagonists in infected red cells, primary screen, cell-based, P. falciparum Indochina, OD700, 18 h (AID 1157)", "details": "P. falciparum Indochina infected erythrocytes, osmotic lysis OD700, 18 h; higher = more signal, called active from +8 up or from −8 down"}, "[17]": {"assay": "modulators of S6 phosphorylation in cells, primary screen, cell-based, A549, cytoblot, luminescence, serum-stimulated (AID 1158);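 further: serum-stimulated A549 lung adenocarcinoma cells; signal is phosphorylated S6 detected by cytoblot immunostaining with HRP secondary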", "details": "A549 phospho-S6 cytoblot, 5 h, higher = more signal"}, "[18]": {"molecular_target": "NADPH oxidase 2 (Homo sapiens) (UniProt P04839)", "sequence (P04839 whole entry, looked up)": "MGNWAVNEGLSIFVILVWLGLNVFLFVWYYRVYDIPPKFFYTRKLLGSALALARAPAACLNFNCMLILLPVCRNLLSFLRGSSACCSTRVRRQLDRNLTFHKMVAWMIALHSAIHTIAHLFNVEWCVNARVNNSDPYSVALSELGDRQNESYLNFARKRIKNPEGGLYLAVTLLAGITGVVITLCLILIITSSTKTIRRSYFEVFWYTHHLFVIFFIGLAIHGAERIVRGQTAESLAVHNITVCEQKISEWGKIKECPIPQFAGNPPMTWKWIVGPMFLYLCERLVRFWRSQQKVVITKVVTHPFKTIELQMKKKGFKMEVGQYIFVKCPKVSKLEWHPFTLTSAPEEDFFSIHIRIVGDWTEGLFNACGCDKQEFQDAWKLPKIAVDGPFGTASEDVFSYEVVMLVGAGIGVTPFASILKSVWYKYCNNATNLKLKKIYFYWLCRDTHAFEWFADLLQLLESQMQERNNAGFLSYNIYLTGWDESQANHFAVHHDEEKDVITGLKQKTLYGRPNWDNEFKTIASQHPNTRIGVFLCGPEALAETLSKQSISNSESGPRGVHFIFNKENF", "assay": "NOX2-dependent H2O2 signal modulators, primary screen, NOX inhibitor project, cell-based, HEK293-NOX2, PMA-stimulated, Amplex Red fluorescence (AID 1159); further: test concentration not given here", "details": "45 min, higher = more signal, called active from +8 up or from −8 down"}, "[19]": {"molecular_target": "NADPH oxidase 4 (Homo sapiens) (UniProt Q9NPH5)", "sequence (Q9NPH5 whole entry, looked up)": "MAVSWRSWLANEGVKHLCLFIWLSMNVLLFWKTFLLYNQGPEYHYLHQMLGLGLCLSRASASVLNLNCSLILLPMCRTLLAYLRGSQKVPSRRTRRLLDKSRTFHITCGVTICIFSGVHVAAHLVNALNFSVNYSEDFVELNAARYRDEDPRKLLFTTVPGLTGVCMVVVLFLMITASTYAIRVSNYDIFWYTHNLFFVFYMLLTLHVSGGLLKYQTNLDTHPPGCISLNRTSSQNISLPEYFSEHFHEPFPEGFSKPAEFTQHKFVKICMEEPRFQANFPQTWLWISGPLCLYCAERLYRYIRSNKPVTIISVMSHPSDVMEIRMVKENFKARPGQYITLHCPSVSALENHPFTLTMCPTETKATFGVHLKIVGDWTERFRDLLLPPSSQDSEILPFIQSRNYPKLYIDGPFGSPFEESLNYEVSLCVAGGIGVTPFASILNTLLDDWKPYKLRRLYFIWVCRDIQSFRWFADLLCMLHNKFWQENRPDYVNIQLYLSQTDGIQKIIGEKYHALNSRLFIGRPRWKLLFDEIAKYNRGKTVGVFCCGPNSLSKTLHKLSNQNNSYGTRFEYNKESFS", "assay": "NOX4-dependent H2O2 signal modulators, primary screen, NOX inhibitor project, cell-based, HEK293-NOX4, tetracycline-induced, Amplex Red fluorescence (AID 1160)", "details": "45 min, higher = more signal, called active from +8 up or from −8 down"}, "[20]": {"molecular_target": "NADPH oxidase 5 (Homo sapiens) (UniProt Q96PH1)", "sequence (Q96PH1 whole entry, looked up)": "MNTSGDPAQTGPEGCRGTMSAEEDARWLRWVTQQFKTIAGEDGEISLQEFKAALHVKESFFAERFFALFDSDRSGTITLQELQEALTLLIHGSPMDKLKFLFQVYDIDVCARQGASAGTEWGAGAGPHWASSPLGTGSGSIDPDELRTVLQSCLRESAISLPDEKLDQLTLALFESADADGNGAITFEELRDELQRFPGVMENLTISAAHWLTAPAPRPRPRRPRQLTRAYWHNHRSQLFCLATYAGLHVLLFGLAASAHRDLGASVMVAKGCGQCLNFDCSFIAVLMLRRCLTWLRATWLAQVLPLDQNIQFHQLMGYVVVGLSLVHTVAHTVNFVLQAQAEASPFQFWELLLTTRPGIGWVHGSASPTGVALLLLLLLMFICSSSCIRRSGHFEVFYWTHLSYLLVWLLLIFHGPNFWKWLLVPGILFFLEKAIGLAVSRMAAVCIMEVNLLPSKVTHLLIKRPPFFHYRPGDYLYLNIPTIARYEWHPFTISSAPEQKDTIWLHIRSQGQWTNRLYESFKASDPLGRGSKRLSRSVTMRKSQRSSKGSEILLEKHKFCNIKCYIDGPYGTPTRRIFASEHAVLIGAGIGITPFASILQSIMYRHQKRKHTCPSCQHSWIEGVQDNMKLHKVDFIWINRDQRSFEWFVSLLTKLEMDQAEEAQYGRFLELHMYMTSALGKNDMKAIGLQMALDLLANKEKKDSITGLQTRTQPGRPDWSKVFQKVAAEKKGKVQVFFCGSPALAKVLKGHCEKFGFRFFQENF", "assay": "NOX5-dependent H2O2 signal modulators, primary screen, NOX inhibitor project, cell-based, HEK293-NOX5, Amplex Red fluorescence (AID 1161)", "details": "HEK293-NOX5, ionomycin, 45 min, higher = more signal"}}, "note": "Calls of active or inactive are those of the source. Unless noted, how the calls were made is not given here.", "data": [{"molecule": "CO[C@H]1O[C@H](CO)[C@@H](OC(=O)Nc2ccc(Oc3ccccc3)cc2)[C@H](OC(=O)Nc2ccc3c(c2)OCO3)[C@@H]1OC(=O)Nc1ccc2c(c1)OCO2", "values": [{"measurement": "composite z-score", "setting": "[1]", "result": 1.31}, {"measurement": "z-score", "setting": "[2]", "result": "-2.74 (inactive)"}, {"measurement": "z-score", "setting": "[3]", "result": "-0.168 (inactive)"}, {"measurement": "z-score", "setting": "[4]", "result": "0.502 (inactive)"}, {"measurement": "z-score", "setting": "[5]", "result": "-0.917 (inactive)"}, {"measurement": "composite z-score", "setting": "[6]", "result": 0.894}, {"measurement": "composite z-score", "setting": "[7]", "result": 0.415}, {"measurement": "composite z-score", "setting": "[8]", "result": 0.626}, {"measurement": "composite z-score", "setting": "[9]", "result": 1.58}, {"measurement": "composite z-score", "setting": "[10]", "result": 1.66}, {"measurement": "z-score", "setting": "[11]", "result": "0.599 (inactive)"}, {"measurement": "composite z-score", "setting": "[12]", "result": 0.0751}, {"measurement": "z-score", "setting": "[13]", "result": "12.3 (active)"}, {"measurement": "z-score", "setting": "[14]", "result": "2.93 (inactive)"}, {"measurement": "z-score", "setting": "[15]", "result": "0.403 (inactive)"}, {"measurement": "z-score", "setting": "[16]", "result": "1.7 (inactive)"}, {"measurement": "z-score", "setting": "[17]", "result": 0.377}, {"measurement": "z-score", "setting": "[18]", "result": "1.24 (inactive)"}, {"measurement": "z-score", "setting": "[19]", "result": "-0.397 (inactive)"}, {"measurement": "z-score", "setting": "[20]", "result": -0.967}]}, {"molecule": "C=CC[C@@]1(C(=O)N2CCCCC2)N=C(c2ccc(OCCCO)cc2)O[C@@H]1c1ccccc1CN=[N+]=[N-]", "values": [{"measurement": "composite z-score", "setting": "[1]", "result": 0.381}, {"measurement": "z-score", "setting": "[2]", "result": "-4.96 (inactive)"}, {"measurement": "z-score", "setting": "[3]", "result": "-0.703 (inactive)"}, {"measurement": "z-score", "setting": "[4]", "result": "3.77 (inactive)"}, {"measurement": "z-score", "setting": "[5]", "result": "0.51 (inactive)"}, {"measurement": "composite z-score", "setting": "[6]", "result": 1.77}, {"measurement": "composite z-score", "setting": "[7]", "result": 0.233}, {"measurement": "composite z-score", "setting": "[8]", "result": 0.342}, {"measurement": "composite z-score", "setting": "[9]", "result": 0.711}, {"measurement": "composite z-score", "setting": "[10]", "result": 0.466}, {"measurement": "z-score", "setting": "[11]", "result": "0.279 (inactive)"}, {"measurement": "composite z-score", "setting": "[12]", "result": 0.393}, {"measurement": "z-score", "setting": "[13]", "result": "26 (active)"}, {"measurement": "z-score", "setting": "[14]", "result": "16 (active)"}, {"measurement": "z-score", "setting": "[15]", "result": "2.79 (inactive)"}, {"measurement": "z-score", "setting": "[16]", "result": "1.04 (inactive)"}, {"measurement": "z-score", "setting": "[17]", "result": 1.32}, {"measurement": "z-score", "setting": "[18]", "result": "-0.935 (inactive)"}, {"measurement": "z-score", "setting": "[19]", "result": "1.43 (inactive)"}, {"measurement": "z-score", "setting": "[20]", "result": 1.05}]}, {"molecule": "C=CCNC(=O)[C@@H]1[C@H]2C(=O)O[C@H](c3ccccc3)[C@H](c3ccccc3)N2[C@H](c2ccc(OCCO)cc2)[C@@]12C(=O)N(C(=O)OCCOC)c1ccc(C#CCC(C(=O)OC)C(=O)OC)cc12", "values": [{"measurement": "composite z-score", "setting": "[1]", "result": 0.486}, {"measurement": "z-score", "setting": "[2]", "result": "-2.47 (inactive)"}, {"measurement": "z-score", "setting": "[3]", "result": "0.975 (inactive)"}, {"measurement": "z-score", "setting": "[4]", "result": "0.208 (inactive)"}, {"measurement": "z-score", "setting": "[5]", "result": "-0.208 (inactive)"}, {"measurement": "composite z-score", "setting": "[6]", "result": 0.386}, {"measurement": "composite z-score", "setting": "[7]", "result": 0.322}, {"measurement": "composite z-score", "setting": "[8]", "result": 0.126}, {"measurement": "composite z-score", "setting": "[9]", "result": 0.681}, {"measurement": "composite z-score", "setting": "[10]", "result": 1.09}, {"measurement": "z-score", "setting": "[11]", "result": "-0.314 (inactive)"}, {"measurement": "composite z-score", "setting": "[12]", "result": 0.404}, {"measurement": "z-score", "setting": "[13]", "result": "7.08 (inactive)"}, {"measurement": "z-score", "setting": "[14]", "result": "1.72 (inactive)"}, {"measurement": "z-score", "setting": "[15]", "result": "-0.211 (inactive)"}, {"measurement": "z-score", "setting": "[16]", "result": "0.581 (inactive)"}, {"measurement": "z-score", "setting": "[17]", "result": -0.0943}, {"measurement": "z-score", "setting": "[18]", "result": "2.26 (inactive)"}, {"measurement": "z-score", "setting": "[19]", "result": "1.2 (inactive)"}, {"measurement": "z-score", "setting": "[20]", "result": 1.37}]}, {"molecule": "COc1ccc([Si](C)(C)[C@@H]2[C@@H](CC(=O)N3Cc4ccccc4C[C@H]3CO)O[C@]3(C(=O)N(Cc4cccc(N5CCC5=O)c4)c4ccccc43)[C@H]2C)cc1", "values": [{"measurement": "composite z-score", "setting": "[1]", "result": 0.103}, {"measurement": "z-score", "setting": "[2]", "result": "-3.42 (inactive)"}, {"measurement": "z-score", "setting": "[3]", "result": "-0.0211 (inactive)"}, {"measurement": "z-score", "setting": "[4]", "result": "2.03 (inactive)"}, {"measurement": "z-score", "setting": "[5]", "result": "1.34 (inactive)"}, {"measurement": "composite z-score", "setting": "[6]", "result": 0.244}, {"measurement": "composite z-score", "setting": "[7]", "result": -0.0463}, {"measurement": "composite z-score", "setting": "[8]", "result": 0.589}, {"measurement": "composite z-score", "setting": "[9]", "result": 0.61}, {"measurement": "composite z-score", "setting": "[10]", "result": 1.45}, {"measurement": "z-score", "setting": "[11]", "result": "-0.879 (inactive)"}, {"measurement": "composite z-score", "setting": "[12]", "result": 0.199}, {"measurement": "z-score", "setting": "[13]", "result": "2.84 (inactive)"}, {"measurement": "z-score", "setting": "[14]", "result": "1.09 (inactive)"}, {"measurement": "z-score", "setting": "[15]", "result": "-0.2 (inactive)"}, {"measurement": "z-score", "setting": "[16]", "result": "0.917 (inactive)"}, {"measurement": "z-score", "setting": "[17]", "result": 0.275}, {"measurement": "z-score", "setting": "[18]", "result": "-0.355 (inactive)"}, {"measurement": "z-score", "setting": "[19]", "result": "0.912 (inactive)"}, {"measurement": "z-score", "setting": "[20]", "result": 2.11}]}]}
